Menin-MLL FL inh: qHTS Assay for Inhibitors Targeting the Menin-MLL Interaction in MLL Related Leukemias: Competition With Fluorescein Labeled MLL-derived Peptide; Fluorescence polarization, fluorescein-MLL peptide displacement from menin; FP activity change, % at 61.4 µM; 290,000 tested, under 10 active; AID 1766, 2009; active = well fitted curve in the direction sought with a large enough effect in the polarisation, not every such curve was filed as active; inconclusive = small, poorly fitted or top-dose-only effect, or effect the other way, or a change in a side signal; inactive = no such curve, though single readings can be large or run the other way; the % refers to the polarisation
Menin MLL FP TR: qHTS Assay for Inhibitors Targeting the Menin-MLL Interaction in MLL Related Leukemias: Competition With Texas Red Labeled MLL-derived Mutant Peptide. O00255. Menin + Texas Red MLL mutant peptide, fluorescence polarization. Potency, µM (series often up to 61.6 µM), most hits filed as inhibitors. 0.23% of 270,000 active. AID 1768, 2009; active = well fitted inhibition curve with a large enough effect in the polarisation, with a control signal flat, not every such curve was filed as active; inconclusive = small, poorly fitted or top-dose-only effect, or effect the other way, or a change in a side signal; inactive = no such curve, though single readings can be large or run the other way; the % refers to the polarisation
pAkt inh: HTS Assay for Inhibitors of Akt Phophorylation: Primary Screen. Neuro2A IGF-stimulated pAkt S473 HTRF, 20 min; hits give low values. 0.32% of 360,000 active. activity change, % for hits at 50 µM; in the data active = activity change below about -80%; inconclusive = mostly about -51% to -80%
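Single-point screen (50 µM final compound) in Neuro2A cells stimulated 20 min with 6 nM IGF at 37 deg C. After lysis, Ser473-phosphorylated Akt read by HTRF (ex 330 nm, em 615/665 nm) as the 665/615 ratio.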
ASM inhibitor: Inhibitors of Secretory Acid Sphingomyelinase (S-ASM): qHTS. Sphingomyelin phosphodiesterase (Homo sapiens), P17405. placental ASM, HMU-PC fluorogenic substrate, 60 min. Potency, µM (series often up to 57.5 µM), most hits filed as inhibitors. 0.006% of 340,000 active; active = well fitted inhibition curve with a large enough effect; inconclusive = small, poorly fitted or top-dose-only effect; inactive = no such curve, though single readings can be large or run the other way
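Fluorogenic HMU-PC substrate (9 uM final) is turned over by placental ASM in 60 min at 37 C after a 10 min compound preincubation. Reaction ended by alkaline stop (pH 10), with fluorescence read at 386/447 nm.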
MLL CXXC-DNA inh: qHTS Fluorescence Polarization Assay for Inhibitors of MLL CXXC domain - DNA interaction; Histone-lysine N-methyltransferase 2A (Homo sapiens), Q03164; MLL-CXXC / FITC-HOXA9 DNA fluorescence polarization; Potency, µM (titrated, usually from 115 µM), usual class: inhibitors; 0.037% of 290,000 active; active = well fitted inhibition curve with a large enough effect in the polarisation, with a control signal flat, not every such curve was filed as active; inconclusive = small, poorly fitted or top-dose-only effect, or effect the other way, or a change in a side signal; inactive = no such curve, though single readings can be large or run the other way; the % refers to the polarisation
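Steps: dispense CXXC domain solution (7 uM) → pin compounds or unlabeled HOX-A9 DNA control → 5 min ambient → add FLSN-HOX-A9 solution (50 nM) → spin → 30 min ambient → fluorescence polarization. Tris pH 7.5/NaCl/DTT/BSA buffer.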
MBNL1 CUG block: qHTS Assay for Inhibitors of MBNL1-poly(CUG) RNA binding | 0.036% of 280,000 active | Potency, µM (highest dose often 57.5 µM), actives largely listed as inhibitors | TR-FRET MBNL1-His/biotin-(CUG)12 binding, 665/545 ratio | Muscleblind-like protein 1 (Homo sapiens), Q9NR56 | AID 2675, 2010; active = well fitted inhibition curve with a large enough effect in the signal ratio, with a control signal flat, not every such curve was filed as active; inconclusive = small, poorly fitted or top-dose-only effect, or effect the other way, or a change in a side signal; inactive = no such curve, though single readings can be large or run the other way; the % refers to the signal ratio
Target sequence (Q9NR56 whole entry, looked up): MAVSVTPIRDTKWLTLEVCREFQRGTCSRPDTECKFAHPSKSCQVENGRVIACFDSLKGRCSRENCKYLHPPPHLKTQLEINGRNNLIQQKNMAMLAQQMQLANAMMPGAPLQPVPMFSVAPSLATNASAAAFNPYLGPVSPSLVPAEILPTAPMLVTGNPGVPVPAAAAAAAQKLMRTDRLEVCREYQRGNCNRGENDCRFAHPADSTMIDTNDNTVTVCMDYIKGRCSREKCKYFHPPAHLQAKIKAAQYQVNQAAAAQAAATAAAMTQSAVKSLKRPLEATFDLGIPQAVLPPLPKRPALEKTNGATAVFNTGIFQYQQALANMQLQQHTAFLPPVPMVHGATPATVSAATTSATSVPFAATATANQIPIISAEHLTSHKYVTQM
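MBNL1-His + Biotin-(CUG)12, cpd titration 92 nM–58 uM; Tb anti-His Ab 0.055 ng/ul, SA-XL665 5 nM (final); 60 min RT; ratiometric 665/545 nm, Ex 340 nm; normalized to buffer and full-complex controls.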
Hits are given with their value; – = inactive; ? = inconclusive; · = no result given. Hits are enriched below; roughly 0.45% of the tested compounds scored in any of these assays.

SMILES	Menin-MLL FL inh	Menin MLL FP TR	pAkt inh	ASM inhibitor	MLL CXXC-DNA inh	MBNL1 CUG block
CC(C)C1C(=O)N(Cc2cn(CCC3OCCO3)nn2)CCS(=O)(=O)N1Cc1ccc(-c2ccc(F)cc2)cc1 (stereo not drawn)	·	·	–	·	·	·
O=C(NNS(=O)(=O)c1ccc(F)cc1F)C1Cc2c(ccc3ccccc23)O1 (stereo not drawn)	–	·	–	–	–	–
COc1cc2c(cc1OC)CN(C(=O)/C=C/c1cc(OC)c(OC)c(OC)c1)CC2	–	10µM	–	–	?	?
NS(=O)(=O)c1ccc(NC(=O)c2c(F)cccc2Cl)cc1	–	·	–	–	–	·
CCOC(=O)C1=C(C)NC2=C(C(=O)C(C(=O)OCC)C(c3ccc(OC)cc3)C2)C1c1ccccn1 (stereo not drawn)	–	–	-108%	–	–	–
CCN(CC(=O)NCc1cccs1)C(=O)Cc1ccc(C)c(C)c1	·	·	–	–	·	·
Cc1cc(C)c(C#N)c(SCc2ccc(C#N)cc2)n1	–	–	-92%	–	–	–
CCOC(=O)C1CC2=C(CCCC2=O)N(Cc2ccccc2)C1=O (stereo not drawn)	·	·	–	–	·	·
CCOc1cc(S(=O)(=O)NCc2ccc(OC)cc2)c(OCC)cc1-n1cnnn1	–	–	-92%	–	–	–
Cc1ccc(OCCSCc2nc3ccccc3[nH]2)cc1	–	·	-98%	–	–	–
CCCCc1c(O)nc(SCC(=O)N2CCOCC2)n(-c2ccccc2OC)c1=O	–	–	–	–	–	–
Cc1ccn2c(Nc3ccc4c(c3)OCO4)c(-c3ccccn3)nc2c1	?	35.5µM	–	–	?	?
CCOC(=O)N1CCN(C(=O)CN(Cc2ccccc2)S(C)(=O)=O)CC1	–	–	–	–	–	–
COC(=O)CCC(NC(=O)c1cc(C)oc1C)C(=O)OC (stereo not drawn)	–	–	-105%	–	–	–
Cc1nc2ccccc2oc1=O	–	–	·	·	·	·
Cc1cccc2c1NC(C)CC2C (stereo not drawn)	–	25µM	–	–	–	–
COc1ccc(-c2cc(C(=O)Nc3c(C)nn(Cc4ccccc4Cl)c3C)no2)cc1	–	–	–	–	–	–
COc1ccc(/C(O)=C2/C(=O)C(=O)N(Cc3cccnc3)C2c2ccco2)cc1OC (stereo not drawn)	–	–	–	–	–	–
COc1ccc(C(=O)CSc2n[nH]c(C)n2)cc1[N+](=O)[O-]	–	–	–	–	–	?
CNC(=O)COc1coc(CN2CCN(c3ccccc3OC)CC2)cc1=O	·	·	–	–	–	–
CSC1=C(C#N)C(c2ccc(C)cc2)C2=C(CCCC2=O)N1 (stereo not drawn)	–	–	–	–	–	–
O=C(N/N=C/c1ccncc1)c1ccccn1	–	100µM	–	–	–	?
O=C(Nc1nnc(CC(c2ccccc2)c2ccccc2)s1)c1ccco1	–	–	-112%	–	–	–
O=C(Nc1ccc(S(=O)(=O)N2CCCC2)cc1)c1cccs1	–	?	–	–	–	–
COc1cccc(-n2nc3c(-n4ncc(C#N)c4N)nnc(C)c3c2C)c1	–	–	-123%	–	–	–
SMILES	Menin-MLL FL inh	Menin MLL FP TR	pAkt inh	ASM inhibitor	MLL CXXC-DNA inh	MBNL1 CUG block
CCOc1cccc(/C(O)=C2/C(=O)C(=O)N(Cc3cccnc3)C2c2ccco2)c1 (stereo not drawn)	–	?	-116%	–	–	–
CCS(=O)(=O)N1CCCC(C(=O)NC2CCCCC2C)C1 (stereo not drawn)	–	–	-110%	–	–	–
CCOc1ccc(/C=C/C2=Cc3c(sc(NC(=O)CSc4n[nH]c(N)n4)c3C#N)C(C)(C)C2)cc1	?	7.94µM	–	–	–	–
COc1cc2c(cc1OC)CN(C(=O)/C=C/c1ccc(F)cc1)CC2	–	?	–	–	–	–
CCCN1C(=O)/C(=C/c2c(NCCCOCC)nc3c(C)cccn3c2=O)SC1=S	?	8.9µM	–	–	?	–
O=C(CSc1ncn(-c2ccccc2)n1)Nc1nncs1	–	–	–	–	–	–
CS(=O)(=O)N(CCc1ccccc1)CC(=O)NCc1cccnc1	–	–	-108.1%	–	–	–
CCS(CC)=NS(=O)(=O)c1ccc(NC(C)=O)cc1	–	–	-118%	–	–	–
COCCNC(=O)CN(c1ccc(C)cc1)S(=O)(=O)c1ccccc1	–	–	·	–	–	–
COc1ccc(C(=O)/C=C/c2cc(C(=O)O)cc3c2OCOC3)c(O)c1	–	–	–	–	–	?
COc1ccc(S(=O)(=O)N2CCN(C(=O)NC3CCCCC3)CC2)cc1OC	–	–	-106%	–	–	–
Cc1ccc(C)c(CN2C(=O)C3CCCN3c3ccc(S(=O)(=O)N4CCOCC4)cc32)c1 (stereo not drawn)	–	–	·	·	–	–
Nc1c(C(=O)Nn2cnnc2)cc([N+](=O)[O-])cc1[N+](=O)[O-]	–	–	·	·	–	?
COC(=O)c1cc(-c2ccc(Br)cc2)c2c(=O)[nH]c(=O)n(C)c2n1	–	–	–	–	?	–
C=CCn1c(-c2csc(-c3ccc(Cl)cc3)n2)n[nH]c1=S	–	?	–	–	–	–
CC(C)(C)c1ccc(C(=O)NC(=S)Nc2ccc(N3CCOCC3)cc2)cc1	–	–	–	–	–	–
O=C(O)c1ccc(CSc2nc3ccccc3c(=O)n2-c2ccccc2)cc1	–	?	–	–	–	–
CCOC(=O)/C(C#N)=C/c1ccc(OCC(=O)Nc2cc(C)ccc2C)c(OC)c1	–	?	-82%	–	–	–
Cc1csc(SCC(=O)Nc2nc3ccccc3s2)n1	–	–	-115%	–	–	–
O=C(NCc1ccc(Cl)cc1)c1cc(-c2cccs2)on1	–	28µM	–	–	–	–
O=C(CCCOc1ccc(Cl)cc1)Nc1nncs1	–	–	-112%	–	–	–
O=C(NC(=S)NCCN1CCOCC1)c1ccc(F)cc1	–	–	–	–	–	?
COc1ccc(C(=O)N(c2ccc(OC)cc2)S(=O)(=O)c2cccs2)cc1	–	–	–	–	–	·
O=C(Nc1nc(-c2ccc(S(=O)(=O)N3CCCC3)cc2)cs1)c1cccs1	–	?	–	?	–	–
CSCCC(NC(C)=O)C(=O)Oc1ccc2c3c(c(=O)oc2c1)CCCC3 (stereo not drawn)	–	–	–	–	–	–
O=C(Nc1ccccc1F)c1ccc2nc(N3C(=O)CCC3=O)sc2c1	–	–	-120%	–	–	–
O=S(=O)(c1ccc(Oc2ccc(Br)cc2)cc1)N1CCOCC1	–	–	-112.7%	–	–	–

Assay outcomes: PubChem, National Center for Advancing Translational Sciences (NCATS)
